Assay results published in ChEMBL document CHEMBL3988442, “University of Dundee, Small-Polar-MMV Screening Library” (2021).

Legend:
[1] = biological target: T1, Aspartate--tRNA(Asp/Asn) ligase (Mycobacterium tuberculosis (strain ATCC 25618 / H37Rv)) (UniProt P9WFW3); assay: Assay for Asp RNA synthetase-1 from Mycobacterium tuberculosis; assay type: functional; set-up: scale not given: direction of the effect not stated beside the values; conditions: 30 µM; note: in the data most compounds retested in dose-response had high values
T1 sequence (whole entry): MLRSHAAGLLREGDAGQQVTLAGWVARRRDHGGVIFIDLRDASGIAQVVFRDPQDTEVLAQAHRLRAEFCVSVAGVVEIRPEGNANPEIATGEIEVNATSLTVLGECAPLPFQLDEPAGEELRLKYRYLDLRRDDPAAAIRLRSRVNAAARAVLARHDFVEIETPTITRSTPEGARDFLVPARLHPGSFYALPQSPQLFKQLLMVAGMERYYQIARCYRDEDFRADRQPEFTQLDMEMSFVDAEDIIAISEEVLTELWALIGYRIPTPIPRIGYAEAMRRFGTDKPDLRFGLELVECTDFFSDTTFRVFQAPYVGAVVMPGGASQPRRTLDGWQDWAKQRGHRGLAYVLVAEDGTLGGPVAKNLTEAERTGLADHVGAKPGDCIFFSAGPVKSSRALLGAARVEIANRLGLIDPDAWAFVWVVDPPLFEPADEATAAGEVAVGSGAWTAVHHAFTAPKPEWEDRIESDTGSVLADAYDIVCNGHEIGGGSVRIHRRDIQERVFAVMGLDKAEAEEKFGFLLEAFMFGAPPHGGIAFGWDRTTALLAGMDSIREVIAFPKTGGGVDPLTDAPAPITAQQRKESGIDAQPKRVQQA

[2] = biological target: Shiga toxin 2 (Escherichia coli O157:H7) (UniProt P09385+P09386); assay: E. coli 0.157:H7 Shiga Toxin SOP - stx2 screening assay; assay type: functional; set-up: scale not given: direction of the effect not stated beside the values; conditions: 30 µM

| SMILES | Percent Effect [1] [%] | Percent Effect [2] [%] |
| --- | --- | --- |
| O=C(Nc1cccnc1)[C@H]1CO[C@H]2CCN(c3ncc(F)cn3)C[C@H]2C1 | 0.524 | -22.2 |
| CC(C)c1nnc2n1CCN(C(=O)c1ccc(CN(C)C)cc1)C2 | -0.75 | 17.3 |
| O=C(NCC(O)CN1CCc2ccccc2C1)Nc1cccnc1 (centres undefined) | -0.98 | -22.8 |
| Cn1ccc(CN2CCC(CCc3ccc(O)cc3)CC2)cc1=O | -1.67 | -46.5 |
| CNC(=O)CN1CCC(NC(=O)N(C)Cc2cc(C)on2)CC1 | -6.28 | 19 |
| CCCNC(=O)c1cc2c([nH]c1=O)CC(c1cccs1)CC2=O (centres undefined) | -5.46 | -20.3 |
| COc1cccc(COCC(=O)N2CCCC(c3nncn3C)C2)c1 (centres undefined) | -1.97 | 8.24 |
| COCC1COCCC12CCN(CCc1ccccc1)CC2 (centres undefined) | -6.15 | 2.07 |
| CCC(=O)N1CCN(Cc2cc(-c3ccncc3)nn2C)CC1 | -0.849 | -10.7 |
| Cc1cc(C)nc(Nc2cccc(C3CCCN(C)C3)n2)n1 (centres undefined) | -3.29 | 1.38 |
| CCCNC(=O)c1cnc(N(C)C)nc1COC | -0.929 | -6.54 |
| c1ccc(Cn2ccnc2CN2CCCC2c2noc(C3CC3)n2)cc1 (centres undefined) | 6.6 | -32.8 |
| Cc1ccc(C(=O)N2CCO[C@H]3[C@@H](OCc4ccccn4)CC[C@@H]32)o1 | 6.63 | -6.16 |
| Cc1nc2ccccc2c(=O)n1CCC(=O)N1CCSCC1 | 1.9 | 7.96 |
| O=C(N1CCCC1)N1CCO[C@H]2[C@@H](Oc3ccccn3)CC[C@@H]21 | -4.07 | -9.25 |
| NC(=O)CN1CCC(C(=O)N2CCCC(OCc3cccnc3)C2)CC1 (centres undefined) | -13.4 | 18 |
| CCNC(=O)c1ccc(CNCc2c(C)nn(C)c2N(C)C)cc1 | -0.75 | -25.7 |
